Only some compounds are listed: those with a hit (about 2.8% of all), similar ones and a draw of the others.
ATXN viability – Viability Counterscreen for Primary qHTS for Inhibitors of ATXN expression. Potency, µM (titrated, usually from 56.7 µM), actives largely listed as cytotoxic. hit rate 0.49% among 400,000. AID 651635, 2014. S2 cells (HEK-293 line with an ATXN2-luciferase reporter) viability, CellTiter-Fluor protease fluorescence, 24 h; also: potency is read from the fitted curve at half-maximal effect; nearly all actives have a fitted effect of over 40% in size
CtBP-E1A blk – qHTS Assay for Inhibitors of the CtBP/E1A Interaction; CtBP / adenovirus E1A interaction (AlphaScreen); AlphaScreen GST-E1A/His-CtBP binding, 1536-well; stronger effect = lower value; hit rate 0.49% among 340,000; activity change, % (concentration not given with the values); AID 651724, 2012; in the data active = activity change below about -65%; inconclusive = mostly about -30% to -63%; also: % is scaled to controls: 0 for no effect and ±100 for the full control effect
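Homogeneous bead-based format: GST-tagged E1A captured on glutathione donor beads, His-tagged CtBP on nickel acceptor beads; compounds precede bead addition by 2 h at 37 °C.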
ATXN2 expr inh – Primary qHTS for Inhibitors of ATXN expression | HEK-293 ATXN2-luciferase reporter, luminescence, 24 h | Potency, µM (top dose mostly 57 µM), for the others: at the highest dose activity change, negative = inhibition, usual class: inhibitors | hit rate 0.72% among 360,000; also: potency is read from the fitted curve at half-maximal effect; % is scaled to controls: 0 for no effect and ±100 for the full control effect; nearly all actives have a fitted effect of over 55% in size
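ATXN2-luciferase reporter cells (luciferase flanked by upstream and downstream ATXN2 gene portions) were treated 24 h at 37 °C with compounds at up to 57 uM. SteadyGlo luminescence gave expression; GF-AFC fluorescence gave viability.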
TGFb inhibitor – qHTS for Inhibitors of TGF-b; AID 588855, 2011; hit rate 1.2% among 410,000; HepG2 CAGA-GFP TGF-b/SMAD3 reporter, GFP fluorescence, 18 h; TGF-beta stimulated, 500 pg/mL final; Potency, µM (doses to about 46.1 µM), for the others: at the top dose activity, negative = inhibition, usual class: inhibitors; also: potency is read from the fitted curve at half-maximal effect; % is scaled to controls: 0 for no effect and ±100 for the full control effect; nearly all actives have a fitted effect of over 65% in size
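Read-out: total well GFP (ex488/em500-530) summed from mean per-cell fluorescence. Cells: HEPG2 CAGA-GFP, 1% FBS DMEM, 18 h at 37 degrees C with 500 pg/mL final TGF-beta. Unstimulated wells served as the full-inhibition control; stimulated DMSO wells = 0%.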
HepG2 tox-1 – qHTS for Inhibitors of TGF-b: Cytotox Counterscreen; hit rate 0.76% among 410,000; HepG2 CAGA-GFP viability, ATP luminescence, 18 h; Potency, µM (series often up to 46.1 µM), inactives show top-dose activity change, negative = cytotoxicity, most hits filed as cytotoxic; also: potency is read from the fitted curve at half-maximal effect
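CellTiter-Glo luminescence gave cytotoxicity after 18 hours at 37 degrees C. The cells were HepG2 CAGA-GFP in 1% FBS DMEM, stimulated with 500 pg/mL TGF-beta after compound addition. %Activity was normalised to no-cell wells (complete cell-killing) and DMSO (no toxicity), and curves were fitted and classified.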
Six1-Eya2 inh – qHTS Assay for Inhibitors of the Six1/Eya2 Interaction. hit rate 0.56% among 360,000. activity change, % (concentration not given with the values). AlphaScreen GST-Six1/His-Eya2 binding, biochemical; stronger effect = lower value. Homeobox protein SIX1 (Homo sapiens) + Protein phosphatase EYA2 (Homo sapiens), …. AID 651725, 2012; in the data active = activity change below about -65%; inconclusive = mostly about -30% to -63%; also: % is scaled to controls: 0 for no effect and ±100 for the full control effect
Target sequence (O00167 whole entry, looked up): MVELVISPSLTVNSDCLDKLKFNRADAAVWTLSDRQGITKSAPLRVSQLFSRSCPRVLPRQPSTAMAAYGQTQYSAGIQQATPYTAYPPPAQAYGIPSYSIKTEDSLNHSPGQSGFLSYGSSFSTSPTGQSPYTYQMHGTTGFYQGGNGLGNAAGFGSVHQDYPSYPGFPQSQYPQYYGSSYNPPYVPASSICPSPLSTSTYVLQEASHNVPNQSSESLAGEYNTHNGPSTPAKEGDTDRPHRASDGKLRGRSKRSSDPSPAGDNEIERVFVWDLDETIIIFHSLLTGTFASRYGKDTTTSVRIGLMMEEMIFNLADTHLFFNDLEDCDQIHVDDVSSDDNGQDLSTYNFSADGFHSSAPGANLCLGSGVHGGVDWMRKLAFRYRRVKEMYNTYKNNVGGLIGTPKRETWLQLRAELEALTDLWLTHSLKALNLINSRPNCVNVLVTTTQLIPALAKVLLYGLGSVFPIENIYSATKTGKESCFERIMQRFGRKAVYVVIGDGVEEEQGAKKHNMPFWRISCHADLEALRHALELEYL
Target sequence (Q15475 whole entry, looked up): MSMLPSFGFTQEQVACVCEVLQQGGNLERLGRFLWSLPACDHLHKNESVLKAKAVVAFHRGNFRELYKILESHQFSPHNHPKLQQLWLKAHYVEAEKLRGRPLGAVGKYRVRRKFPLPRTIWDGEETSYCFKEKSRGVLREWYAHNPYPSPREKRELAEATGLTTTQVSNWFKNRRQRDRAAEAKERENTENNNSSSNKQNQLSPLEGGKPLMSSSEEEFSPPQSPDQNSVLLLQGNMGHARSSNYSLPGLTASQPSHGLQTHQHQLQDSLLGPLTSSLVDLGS
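AlphaScreen luminescence read after one hour at 37 °C in darkness. Pin-transferred compounds met GST-Six1 and His-Eya2 protein (5X stock 250 nM/500 nM) plus glutathione donor and Ni-chelate acceptor beads (5X, 50 ug/mL).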
TGFb confirm – qHTS for Inhibitors of TGF-b: Confirmation of Cherry Picks; shares compounds with TGFb inhibitor; HepG2 CAGA-GFP TGF-b reporter, GFP fluorescence, 18 h; cells stimulated with TGF-beta, 500 pg/mL; Potency, µM (highest dose often 46.1 µM), for the others: top-dose activity, negative = inhibition, usual class: inhibitors; hit rate 63% among 1,600; AID 720534, 2013; also: potency is read from the fitted curve at half-maximal effect; % is scaled to controls: 0 for no effect and ±100 for the full control effect; nearly all actives have a fitted effect of over 65% in size
HepG2 tox-2 – qHTS for Inhibitors of TGF-b: Cytotox Counterscreen for Cherry Picks | HepG2 CAGA-GFP viability, ATP luminescence, 18 h; cells stimulated with TGF-beta, 500 pg/mL | hit rate 27% among 1,600 | AID 720535, 2013 | Potency, µM (series often up to 46.1 µM), without a hit: at the highest dose activity, negative = cytotoxicity, actives largely listed as inhibitors | shares compounds with TGFb inhibitor; also: potency is read from the fitted curve at half-maximal effect; % is scaled to controls: 0 for no effect and ±100 for the full control effect; nearly all actives have a fitted effect of over 70% in size
CCL64 TGFb inh – qHTS for Inhibitors of TGF-b: CCL64 Cells Orthogonal Assay for Cherry Picks; shares compounds with TGFb inhibitor; Potency, µM (titrated, usually from 46.1 µM), for the others: at the highest dose activity, negative = inhibition, usual class: inhibitors; hit rate 41% among 1,600; CCL64 CAGA-GFP reporter, TGF-b stimulated, GFP fluorescence, 18 h; also: potency is read from the fitted curve at half-maximal effect; nearly all actives have a fitted effect of over 65% in size
COP TGFb inh – qHTS for Inhibitors of TGF-b: Hit Validation in HepG2 Cells using COP promoter | shares compounds with TGFb inhibitor | hit rate 3% among 1,600 | Potency, µM (top dose mostly 46.1 µM), for inactives: at the highest dose activity, negative = inhibition, hits mostly inhibitors | HepG2 COP-GFP TGF-b reporter, GFP fluorescence, 18 h; cells stimulated by added recombinant TGF-beta; also: potency is read from the fitted curve at half-maximal effect; nearly all actives have a fitted effect of over 70% in size
Active calls of the source: *; i = inactive; ? = inconclusive; . = no result given. Unless noted, calls follow the shape of the dose curve; as a rule, active = well fitted curve in the direction sought with a large enough effect; inconclusive = small, poorly fitted or top-dose-only effect, or another doubt; inactive = no such curve, though single readings can be large; an effect the other way counts as inactive or inconclusive.

SMILES	ATXN viability	CtBP-E1A blk	ATXN2 expr inh	TGFb inhibitor	HepG2 tox-1	Six1-Eya2 inh	TGFb confirm	HepG2 tox-2	CCL64 TGFb inh	COP TGFb inh
COc1ccc(-n2nnnc2C(c2ccccc2)N2CCC(n3c(=O)[nH]c4ccccc43)CC2)cc1 (stereo unspecified)	?	-15	?	8.9µM*	-2%	-16	?	?	?	58%
CC(=O)c1cccc(NC(=O)CSc2ncc3c(n2)-c2cc(Cl)ccc2N(Cc2ccccc2)S3(=O)=O)c1	i	.	9%	?	-6%	.	.	.	.	.
CCC1C(c2cc(OC)c(OC)c(OC)c2)c2cc3c(cc2OC1N1CCCC1)OCO3 (stereo unspecified)	?	-2	-5%	10µM*	-9%	-24	?	-17%	?	-13%
COc1ccc(CN2Cc3cc(-c4cccc(F)c4)ccc3-n3nncc3C2)cc1	i	-23	-2%	11µM*	13%	-29	15µM*	?	?	0%
Cc1ccc(-c2cc(-c3ccc(C)cc3)[n+](-c3ccc(C(=O)[O-])cc3)c(-c3ccc(C)cc3)c2)cc1	i	-9	0%	-13%	-28%	0	.	.	.	.
C[C@H]1C[C@@H](C)C(=O)[C@@H]([C@H](O)CC2CC(=O)NC(=O)C2)C1	i	8	1.1µM*	0.71µM*	-21%	4	1µM*	?	0.33µM*	25%
c1ccc(C2c3ccccc3-n3nncc3CN2CC2CCCCC2)cc1 (stereo unspecified)	i	0	-19%	11µM*	-10%	-9	18µM*	?	26µM*	26%
O=C1NCN(c2ccccc2)C12CCN(C(c1ccccc1)c1nnnn1C1CCCC1)CC2 (stereo unspecified)	?	0	-24%	11µM*	-2%	0	?	2%	21µM*	3%
C=C1C(O)[C@@H]2O[C@]3(CC[C@H](/C=C/C(C)[C@@H]4CC(C)=CC5(O[C@H](C[C@@](C)(O)C(=O)O)CCC5O)O4)O3)CC[C@H]2O[C@@H]1C(O)CC(C)[C@H]1OC2(CCCCO2)CCC1C (stereo partly specified)	?	-11	0.32µM*	0.089µM*	-71%	1	0.021µM*	0.052µM*	0.082µM*	?
C[C@@H]1CN([C@H](C)CO)C(=O)c2c(c3ccccc3n2C)-c2ccccc2CO[C@@H]1CN(C)Cc1ccc(O)cc1	?	0	?	?	-27%	-6	.	.	.	.
CC(=O)Nc1ccc(OC[C@](C)(O)C(=O)Nc2ccc([N+](=O)[O-])c(C(F)(F)F)c2)cc1	.	.	4%	.	.	.	.	.	.	.
Cc1ccc(NC(=O)Cn2c(=O)oc3cc(S(=O)(=O)N4CCCCC4)ccc32)c(Cl)c1	?	.	-31%	?	-55%	.	.	.	.	.
COP(=S)(OC)Oc1cc(Cl)c(Cl)cc1Cl	i	.	31%	.	.	.	.	.	.	.
C=C(C)[C@@]12OC3(c4ccccc4)O[C@@H]1C1[C@@H]4O[C@]4(CO)[C@@H](O)[C@]4(O)C(=O)C(C)=C[C@H]4[C@@]1(O3)[C@H](C)[C@H]2OC(=O)/C=C/C=C/c1ccccc1 (stereo partly specified)	?	1	-10%	-98%	-87%	-10	?	?	?	-6%
CC(C)c1ccc(NC(=O)Cn2c(=O)oc3cccnc32)cc1	i	-3	-19%	4%	-20%	10	.	.	.	.
CCCNC(=O)c1cc2c(c(-c3cccc(-c4cc5ccccc5o4)c3)n1)[C@H](CCO)N(C(=O)NC(C)C)C2	?	-7	?	.	.	?	.	.	.	.
Nc1ccc2ccc3cccc[n+]3c2c1	.	-26	-23%	73%	8%	-29	.	.	.	.
Cc1c(C=O)c2ccccc2n1Cc1ccccc1	i	10	-2%	?	-40%	-2	.	.	.	.
O=[N+]([O-])c1oc2ccc3ccccc3c2c1CCO	?	-16	?	4.5µM*	4%	-10	0.82µM*	1.2µM*	?	7%
O=c1[nH]c2ccccc2n1C1CCN(C(c2cccc3ccccc23)c2nnnn2Cc2ccccc2)CC1 (stereo unspecified)	?	-10	?	16µM*	-23%	-11	6.5µM*	-7%	?	2%
C=C(C)[C@H]1[C@H]2OC(=O)[C@@H]1[C@]1(O)C[C@H]3O[C@]34C(=O)O[C@H]2[C@@]14C	i	.	.	.	.	.	.	.	.	.
CC(C)(C)NCC(O)c1cc(Cl)c(N)c(Cl)c1 (stereo unspecified)	?	3	-9%	5%	-11%	2	.	.	.	.
C[C@@H]1CN([C@@H](C)CO)C(=O)c2c(c3ccccc3n2C)-c2ccccc2CO[C@H]1CN(C)S(=O)(=O)c1ccc(C#N)cc1	i	-2	-4%	?	-17%	4	.	.	.	.
S=C(NCCc1ccccc1)N1Cc2cc(N3CCCCC3)ccc2-n2nncc2C1	i	-21	-4%	10µM*	-26%	-23	?	-9%	-30%	2%
COc1ccc(C(=O)Nc2nnc(S(=O)(=O)N(CC(C)C)c3ccc(C)cc3)s2)cc1OC	.	.	.	?	-1%	.	.	.	.	.
COc1cc(O)c2c(c1)/C=C/C[C@H](O)[C@H](O)C(=O)CCC[C@H](C)OC2=O	i	-4	2%	2µM*	-5%	-2	8.2µM*	-12%	7.3µM*	?

Screens: PubChem BioAssay, National Center for Advancing Translational Sciences (NCATS)
